From PubChem BioAssay (NCATS)
Inconclusive results are not listed. Calls of active or inactive are those of the source. Calls follow the shape of the dose curve; as a rule, active = well fitted cell-killing curve with a large enough effect; inconclusive = small, poorly fitted or top-dose-only effect, or effect the other way; inactive = no such curve, though single readings can be large or run the other way.

Assays:
[1] = Quantitative High-Throughput drug screen in 47 multiple myeloma cell lines against the NCATS MIPE library collection: XG1_PLB cell viability assay (AID 1919866); also: nearly all actives have a fitted effect of over 35% in size
Summary of the method: (§1)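 Inhibition of viability over 48 h was scored by ATP content (CellTiter-Glo) in 500-cell wells. Zero and full viability were defined by media-only and DMSO-only wells.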

[2] = Quantitative High-Throughput drug screen in 47 multiple myeloma cell lines against the NCATS MIPE library collection: VP6_DJ cell viability assay (AID 1919867); also: nearly all actives have a fitted effect of over 40% in size
Summary of the method: as §1

[3] = Quantitative High-Throughput drug screen in 47 multiple myeloma cell lines against the NCATS MIPE library collection: UTMC2_PLB cell viability assay (AID 1919868); settings: CellTiter-Glo ATP luminescence, 48 h; viability (% of DMSO control): at 45.8 µM (top of the series); also: nearly all actives have a fitted effect of over 55% in size
Summary of the method: as §1

[4] = Quantitative High-Throughput drug screen in 47 multiple myeloma cell lines against the NCATS MIPE library collection: PE2_PLB cell viability assay (AID 1919869); also: nearly all actives have a fitted effect of over 35% in size
Summary of the method: as §1

[5] = Quantitative High-Throughput drug screen in 47 multiple myeloma cell lines against the NCATS MIPE library collection: PCM6_Riken cell viability assay (AID 1919870); also: nearly all actives have a fitted effect of over 30% in size
Summary of the method: as §1

[6] = Quantitative High-Throughput drug screen in 47 multiple myeloma cell lines against the NCATS MIPE library collection: RPMI8226_ATCC cell viability assay (AID 1919871); also: nearly all actives have a fitted effect of over 30% in size
Summary of the method: as §1

[7] = Quantitative High-Throughput drug screen in 47 multiple myeloma cell lines against the NCATS MIPE library collection: OPM2_DSMZ cell viability assay (AID 1919872); also: nearly all actives have a fitted effect of over 30% in size
Summary of the method: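 Luminescent ATP measurement with CellTiter-Glo gives viability, scaled between DMSO-only wells (100%) and media-only wells (0%). Cells, 500 per well, faced library compounds for 48 hours at 37C.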

[8] = Quantitative High-Throughput drug screen in 47 multiple myeloma cell lines against the NCATS MIPE library collection: KMS11_JCRBsus cell viability assay (AID 1919873); also: nearly all actives have a fitted effect of over 50% in size
Summary of the method: as §1

[9] = Quantitative High-Throughput drug screen in 47 multiple myeloma cell lines against the NCATS MIPE library collection: KMS28BM_JCRB cell viability assay (AID 1919874); also: nearly all actives have a fitted effect of over 35% in size
Summary of the method: as §1

Measured: Potency
Potency is read from the fitted curve at half-maximal effect.

CNC(=O)c1ccc2c(C(=Nc3cccc(CN(C)C)c3)c3ccccc3)c(O)[nH]c2c1
active: [1] 14.8 µM | [2] 16.6 µM | [3] 16.6 µM | [4] 18.7 µM | [5] 16.6 µM | [6] 13.2 µM
inactive: [7]

CCN(CC)CCCCNc1nc2cc(Cl)c(Cl)cc2nc1-c1ccc(-c2cccs2)s1
active: [1] 8.33 µM | [2] 8.33 µM | [3] 9.35 µM | [4] 9.35 µM | [5] 8.33 µM | [6] 10.5 µM | [7] 10.5 µM | [8] 8.33 µM | [9] 7.43 µM

CN1C(=O)C(Cc2c[nH]c3ccccc23)NC1=S (stereo unspecified)
active: [2] 7.43 µM | [3] 2.96 µM | [5] 3.72 µM
not listed: [8]
inactive: all other assays above

COc1ccc(-c2cc3nccn3c(Nc3ncccc3C(N)=O)n2)cc1OC
inactive: [6]
active: [1] 1.05 µM | [2] 0.935 µM | [3] 1.18 µM | [4] 0.59 µM | [5] 0.264 µM | [7] 8.33 µM | [8] 4.69 µM

COc1cc2ncnc(Nc3cc(Br)c(O)c(Br)c3)c2cc1OC
inactive: [9]
active: [1] 0.0074 µM | [2] 0.0148 µM | [3] 0.526 µM | [4] 0.0833 µM | [5] 0.0332 µM | [6] 8.33 µM

Fc1ccc(C(c2ccc(F)cc2)N2CCN(CC=Cc3ccccc3)CC2)cc1
inactive: [3] | [7]
active: [1] 9.35 µM | [2] 8.33 µM | [4] 5.26 µM | [5] 5.9 µM | [6] 16.6 µM

Cc1ccc(NC(=O)c2cccc(N(C)C)c2)cc1NC(=O)c1ccc(O)cc1
inactive: [6]
active: [1] 0.0469 µM | [2] 0.469 µM | [3] 0.332 µM | [4] 18.7 µM | [5] 0.418 µM | [8] 4.18 µM

C=CCc1cccc(C=NNC(=O)CN2CCN(Cc3ccccc3)CC2)c1O
active: [1] 10.5 µM | [2] 7.43 µM | [3] 20.9 µM | [4] 20.9 µM | [5] 26.4 µM | [7] 16.6 µM | [8] 8.33 µM

Cc1ccccc1-n1c(Cn2nc(-c3cccc(O)c3)c3c(N)ncnc32)nc2cccc(C)c2c1=O
active: [1] 2.09 µM | [2] 1.05 µM | [3] 4.18 µM | [4] 2.35 µM | [5] 5.9 µM | [6] 13.2 µM | [7] 8.33 µM | [8] 6.62 µM | [9] 7.43 µM

Cc1ccc(S(=O)(=O)OCC(=O)Nc2ccc(C(=O)O)c(O)c2)cc1
active: [1] 7.43 µM | [2] 16.6 µM | [3] 9.35 µM | [4] 20.9 µM | [5] 20.9 µM
inactive: [7] | [8] | [9]

CCCCCOC(=O)Nc1nc(=O)n([C@@H]2O[C@H](C)[C@@H](O)C2O)cc1F (stereo partly specified)
active: [1] 18.7 µM | [2] 2.64 µM
not listed: [8] | [9]
inactive: all other assays above

Cc1c(-c2cccc3c(CCCOc4cccc5ccccc45)c(C(=O)O)n(Cc4cccnc4)c23)c(COc2ccc(N3CCN([S+](=O)([O-])N(C)C)CC3)cc2)nn1C
inactive: [1] | [5]
active: [2] 8.33 µM | [3] 20.9 µM | [4] 18.7 µM | [7] 16.6 µM

CCCCCCCCCCCCCC(=O)N[C@H](CO)[C@H](O)c1ccc([N+](=O)[O-])cc1
inactive: [7]
active: [1] 20.9 µM | [2] 26.4 µM | [3] 18.7 µM | [4] 26.4 µM | [5] 20.9 µM | [8] 23.5 µM

Cc1ccc(NC(=O)Nc2cc(C(F)(F)F)ccc2F)cc1Nc1ccc2c(c1)NC(=O)C2=Cc1ccc[nH]1
active: [1] 6.62 µM | [2] 5.26 µM | [3] 8.33 µM | [4] 4.18 µM | [5] 3.32 µM

C=CC(=O)Nc1cccc(Sc2nc(Nc3ccc(N4CCN(C)CC4)cc3)ncc2Cl)c1
active: [1] 1.05 µM

CNC1CCC(N(Cc2cccc(-c3ccncc3)c2)C(=O)c2sc3ccccc3c2Cl)CC1 (stereo unspecified)
active: [1] 9.35 µM | [2] 8.33 µM | [3] 10.5 µM | [4] 10.5 µM | [5] 8.33 µM | [6] 26.4 µM | [8] 8.33 µM | [9] 18.7 µM
